High-throughput results as filed in PubChem.
aSyn UTR inh – 5' untranslated region of α-synuclein, MLPCN primary screen. alpha-synuclein 5'UTR reporter, inhibitor activity. inhibition, % (tested at 7.5 µM). 300,000 compounds, 0.82% hits; in the data active means inhibition above about 60%;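 further: H4 neuroglioblastoma cells stably carrying SNCA 5'UTR luciferase fusion; 0% = DMSO wells and 100% = positive control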
HSP90 inh – blocks HSP90-mediated luciferase refolding in reticulocyte lysate | inhibition, % at 5.6 µM | 290,000 compounds, 0.91% hits | Rabbit reticulocyte lysate, luciferase refolding luminescence, 3 h;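 active means inhibition above the screen-wide mean plus 3 SD, computed separately per campaign, cut at about 16% in these data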;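 further: 0% = DMSO wells and 100% = 60 µM geldanamycin wells; inhibitors lower the luminescence because luciferase stays unfolded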
C8 TRAIL sens – caspase-8 TRAIL sensitization | inhibition (viability loss, TRAIL sensitization), % at 10 µM | NB7+C8 cells + TRAIL, ATPlite viability luminescence | 360,000 compounds, 1% hits;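 active means compounds causing at least 50% loss of cell viability in the single-dose screen, relative to plate controls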
TWEAK-Fn14 inh – inhibitors of TWEAK-Fn14 interaction signaling. TWEAK-stimulated Fn14 reporter cells, luciferase luminescence, 8 h. AID 1159606. inhibition, % at 10 µM. 360,000 compounds, 2% hits; in the data active means inhibition above about 50%
HIF-2a block – inhibitors of HIF-2a. 786-0 RCC cells HIF-2a reporter, luciferase luminescence, overnight. inhibition, % at 18.8 µM. 360,000 compounds, 0.72% hits. AID 624352;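 active means inhibition of the luminescence signal of 40% or more relative to plate controls, in a single-dose primary screen at 18.75 µM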
TROY NFkB inh – inhibitors of TROY-dependent NF-kB signaling; Q293 LMP1-TROYcd NF-kB luciferase reporter, 4 h; inhibition, % at 10 µM; AID 1347056; 360,000 compounds, 0.98% hits;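 active means compounds whose plate-normalised and pattern-corrected inhibition of the luciferase reporter signal at the single screening dose is 50% or more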
Mdm2 MdmX conf – confirmation of inhibitors of human Mdm2/MdmX interaction, set 2; inhibition, % at 8 µM; shares compounds with HIF-2a block; 740 compounds, 99% hits; SaOS-2 split-luciferase Mdm2/MdmX complementation, luminescence;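 active means mean inhibition of the luminescence signal across two replicates at or above 26 percent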
Target sequence (O15151 whole entry, looked up): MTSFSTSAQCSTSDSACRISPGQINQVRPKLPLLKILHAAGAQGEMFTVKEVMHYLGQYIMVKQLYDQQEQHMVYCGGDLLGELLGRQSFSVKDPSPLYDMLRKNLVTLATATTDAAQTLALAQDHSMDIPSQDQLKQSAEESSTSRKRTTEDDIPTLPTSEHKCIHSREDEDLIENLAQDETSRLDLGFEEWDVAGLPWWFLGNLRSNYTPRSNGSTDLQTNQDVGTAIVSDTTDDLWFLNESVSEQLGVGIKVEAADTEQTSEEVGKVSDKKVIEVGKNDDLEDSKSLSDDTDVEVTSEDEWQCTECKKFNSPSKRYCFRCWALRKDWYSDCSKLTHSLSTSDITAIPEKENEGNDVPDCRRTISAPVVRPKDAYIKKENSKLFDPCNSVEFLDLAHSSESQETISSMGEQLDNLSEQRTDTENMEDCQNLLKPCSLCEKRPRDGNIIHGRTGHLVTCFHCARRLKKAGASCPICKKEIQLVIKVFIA
Target sequence (Q00987 whole entry, looked up): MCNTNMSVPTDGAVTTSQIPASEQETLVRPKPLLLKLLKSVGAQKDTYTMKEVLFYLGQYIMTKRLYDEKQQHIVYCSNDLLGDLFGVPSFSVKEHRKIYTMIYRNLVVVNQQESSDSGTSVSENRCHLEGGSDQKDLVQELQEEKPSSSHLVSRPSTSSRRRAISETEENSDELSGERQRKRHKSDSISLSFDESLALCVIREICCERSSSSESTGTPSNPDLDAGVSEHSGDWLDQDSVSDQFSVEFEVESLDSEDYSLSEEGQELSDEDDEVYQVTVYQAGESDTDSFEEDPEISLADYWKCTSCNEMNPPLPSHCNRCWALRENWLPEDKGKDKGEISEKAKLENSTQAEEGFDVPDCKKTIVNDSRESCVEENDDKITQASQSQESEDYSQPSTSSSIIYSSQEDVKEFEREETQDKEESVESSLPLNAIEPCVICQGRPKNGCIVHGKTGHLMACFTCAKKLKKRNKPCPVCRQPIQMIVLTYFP
HIF-2a conf – confirmation of HIF-2a inhibitors | inhibition, % at 18.8 µM | shares compounds with HIF-2a block | 1,800 compounds, 56% hits | 786-0 RCC cells, HIF-2a luciferase reporter luminescence, overnight;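 active means mean inhibition across four replicates of at least 40 percent at the single tested concentration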
HIF-1a cs – inhibits HIF-1a reporter, a counter-screen for HIF-2a inhibitors | shares compounds with HIF-2a block | MiaPaCa-2 HIF-1a luciferase reporter, desferoxamine, overnight | inhibition, % at 18.8 µM | 1,800 compounds, 72% hits | AID 651589;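 active means mean inhibition of the reporter signal across four replicates at the single tested dose of 50% or more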
An asterisk follows results filed as active; · = no result shown. A selection: hits, their analogues and other compounds. The true share with any hit is near 3.9%.

SMILES | aSyn UTR inh | HSP90 inh | C8 TRAIL sens | TWEAK-Fn14 inh | HIF-2a block | TROY NFkB inh | HIF-2a conf | HIF-1a cs | others
N#CC(C#N)=C1C=CC=CN1/C(=C\c1ccco1)C(=O)c1ccc(Cl)cc1 | · | -6 | -2 | 97* | 94* | 86* | 98* | 97*
O=C(O)c1ccc2c(c1)OCCO2 | -4 | -2 | -3 | -5 | 1 | · | · | ·
COc1ccc2cc3c(N)nn(C(=O)Cc4ccccc4OC)c3nc2c1 | 41 | 1 | 16 | 52* | 36* | 35 | 13 | 89*
CCOc1ccccc1NC(=O)c1nc(S(=O)(=O)Cc2cccc(C)c2)ncc1Cl | 88* | 11 | 93* | 79* | 90* | 71* | 86* | 103* | Mdm2 MdmX conf=102*
CN(C)S(=O)(=O)c1cccc(C(=O)OCC(=O)c2c(N)n(C)c(=O)n(C)c2=O)c1 | 0 | -4 | -1 | 0 | 41* | 10 | -10 | -8
CCN(CC)c1ccc(/C=N/NC(=O)c2ccc3nc[nH]c3c2)c(O)c1 | 93* | -4 | 16 | -37 | -35 | -5 | · | · | Mdm2 MdmX conf=82*
NS(=O)(=O)c1cccc(NC(=O)COC(=O)CNC(=O)c2ccc(-c3ccccc3)cc2)c1 | · | · | -10 | -24 | -35 | 18 | · | ·
CCOC(=O)C1(C)CCCN(C(=O)c2cc(OC)c(OC)c(OC)c2)C1 (stereo not drawn) | · | · | -17 | 0 | 2 | 5 | · | ·
O=C(COC(=O)c1ccc[nH]c1=O)Nc1ccc(N2CCCCC2)cc1 | · | · | 29 | 88* | 91* | 56* | 95* | 74*
CCOC(=O)C1=C(COC(=O)COc2ccc(C(C)=O)cc2)NC(=O)NC1C (stereo not drawn) | 6 | · | 20 | 3 | 4 | -8 | · | ·
CCOC(=O)COc1c(Br)cc(/C=C2\SC(=O)N(CC(=O)N3CCCC3)C2=O)cc1OC | -26 | -2 | 9 | -8 | 49* | 1 | 8 | 42
O=C(c1ccco1)N1CCN(C(=O)C2CCCN(S(=O)(=O)Cc3ccccc3)C2)CC1 (stereo not drawn) | -3 | -2 | 3 | -7 | 12 | -8 | · | ·
CCC(C(=O)NCc1ccccc1)n1c(CSCCOc2ccccc2)nc2ccccc21 (stereo not drawn) | · | · | 16 | · | 64* | · | 74* | 77*
O=C(N(c1ccccc1)c1ccccc1)N(c1ccccc1)c1ccccc1 | 7 | 8 | 11 | 2 | 28 | -3 | · | ·
CCn1c(C)cc(C(=O)COC(=O)c2ccccc2[N+](=O)[O-])c1C | · | · | 93* | 105* | 82* | 90* | 87* | 87* | Mdm2 MdmX conf=98*
Cc1c(C)c2cc(Cl)c(OCC(=O)Nc3ccccn3)cc2oc1=O | · | · | -7 | -20 | -96 | -6 | · | ·
O=C(Nc1ccc(F)cc1)N[C@H]1CC[C@H](CCNS(=O)(=O)c2cccc(Cl)c2)O[C@@H]1CO | · | · | 2 | · | -7 | · | · | ·
Cc1[nH]c2ccccc2c(=O)c1C(=O)/C=C/c1ccccc1 | -281 | -2 | 14 | 88* | 90* | 64* | 85* | 105* | Mdm2 MdmX conf=103*
Cc1cc(C(=O)COC(=O)c2nccnc2N)c(C)n1C | -52 | 9 | 13 | 2 | -51 | 4 | · | ·
Cc1nc(NCc2ccco2)c2c(C)c(C)sc2n1 | -177 | 2 | 28 | -27 | -27 | 29 | · | · | Mdm2 MdmX conf=101*
COc1ccc(-c2cc(-c3ccccc3)c(C#N)c(S(C)=O)n2)cc1 (stereo not drawn) | 17 | 2 | 91* | 12 | 76* | -20 | 31 | 98*
O=C(O)c1ccc(NC(=S)Nc2ccc(S(=O)(=O)Nc3ccccn3)cc2)cc1 | · | · | -13 | -30 | -2 | -12 | · | ·
O=S1(=O)CC(N2CCN(Cc3ccccc3F)CC2)CN1Cc1cn(Cc2cccc(Cl)c2)nn1 (stereo not drawn) | · | · | -22 | 7 | 3 | -3 | · | ·
COc1cc(OC)c(OC)cc1/C=C/c1cc(C(=O)O)c2ccccc2n1 | 5 | 1 | 22 | -6 | 6 | -1 | · | ·
CC(C)C[C@H]1CN(CCCC[C@@H]2CNC(=O)C(=O)N2CC2CCCCC2)C(=O)C(=O)N1Cc1ccccc1 | · | · | -6 | 12 | -3 | 6 | · | ·
SMILES | aSyn UTR inh | HSP90 inh | C8 TRAIL sens | TWEAK-Fn14 inh | HIF-2a block | TROY NFkB inh | HIF-2a conf | HIF-1a cs | others
Cc1ccc(S(=O)(=O)N2CCOCC2)cc1NC(=O)c1cc(-c2ccccn2)nc2ccccc12 | 0 | 3 | 3 | 2 | 95* | 3 | 14 | 50
C=CC(=O)Nc1cccc(Oc2ncnc3[nH]cc(-c4cnc5ccccc5c4)c23)c1 | · | · | -30 | 65* | 14 | 53* | · | · | Mdm2 MdmX conf=100*
Cc1ccccc1OCCC(=O)N1CCN(S(=O)(=O)c2ccc(Br)cc2)CC1 | · | · | 14 | -27 | -3 | -11 | · | ·
NS(=O)(=O)c1ccc(NC(=O)c2ccc(S(=O)(=O)N3CCc4ccccc43)cc2)cc1 | -6 | -1 | -5 | 33 | 30 | 6 | · | ·
CCOC(=O)CNC(=O)CSc1ncnc2c1cnn2Cc1ccccc1 | -18 | 0 | -7 | 2 | 48* | -4 | 20 | 16
COc1ccc(CCN2C(=O)CCC3=C2CCCC3=O)cc1OC | · | · | -23 | 10 | 5 | 4 | · | ·
Nc1ccc(CCCC(=O)NCc2cccnc2)cc1 | · | · | -5 | 7 | -3 | 1 | · | ·
CCc1ccc(NC(=O)COc2ccc(/C=C(/C#N)c3nc4ccccc4[nH]3)cc2OC)cc1 | 15 | 3 | 25 | 7 | -1 | 15 | · | · | Mdm2 MdmX conf=89*
C/C(=N\NC(=O)C1CCCC1)c1ccc(Cl)c(Cl)c1 | · | -4 | 7 | -53 | -76 | -32 | · | ·
COCCCn1cc(CN2CC(N3CCSCC3)CS2(=O)=O)nn1 (stereo not drawn) | · | · | -5 | 7 | 17 | -10 | · | ·
COc1cccc(-c2nnc3n2N=C(C(C)(C)C)CS3)c1 | 35 | -2 | 34 | 92* | 27 | 64* | · | · | Mdm2 MdmX conf=103*
CC1(C(=O)NS(=O)(=O)C2CC2)CCN(C(=O)COc2ccc(Cl)cc2Cl)C1 (stereo not drawn) | · | · | -14 | 15 | 8 | 1 | · | ·
CCn1c(=O)c([N+](=O)[O-])c(Cl)c2ccccc21 | -6 | 2 | 52* | 21 | 92* | 14 | 94* | 106* | Mdm2 MdmX conf=103*
N#CCCN(C(=O)CCl)c1cccc(Cl)c1 | -48 | 1 | -8 | 49 | 14 | 19 | · | · | Mdm2 MdmX conf=101*
O=C(NCCc1ccccc1)Nc1nnc([C@@H]2C[C@H](O)[C@@H](CO)O2)s1 | · | · | 6 | 8 | -1 | -13 | · | ·
Nc1ncc([N+](=O)[O-])c(N2CCCCCC2)n1 | 22 | -2 | -1 | 75* | 8 | 33 | · | · | Mdm2 MdmX conf=84*
